The values that follow come from ChEMBL document CHEMBL1961873, “Compounds: GSK PKIS; Assays: Nanosyn kinase panel” (2012).

In assay [1] the target is T1, Serine/threonine-protein kinase Nek9 (Homo sapiens) (UniProt Q8TD19).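 Further: each value is a mean percent inhibition of NEK9.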
T1 sequence (whole entry): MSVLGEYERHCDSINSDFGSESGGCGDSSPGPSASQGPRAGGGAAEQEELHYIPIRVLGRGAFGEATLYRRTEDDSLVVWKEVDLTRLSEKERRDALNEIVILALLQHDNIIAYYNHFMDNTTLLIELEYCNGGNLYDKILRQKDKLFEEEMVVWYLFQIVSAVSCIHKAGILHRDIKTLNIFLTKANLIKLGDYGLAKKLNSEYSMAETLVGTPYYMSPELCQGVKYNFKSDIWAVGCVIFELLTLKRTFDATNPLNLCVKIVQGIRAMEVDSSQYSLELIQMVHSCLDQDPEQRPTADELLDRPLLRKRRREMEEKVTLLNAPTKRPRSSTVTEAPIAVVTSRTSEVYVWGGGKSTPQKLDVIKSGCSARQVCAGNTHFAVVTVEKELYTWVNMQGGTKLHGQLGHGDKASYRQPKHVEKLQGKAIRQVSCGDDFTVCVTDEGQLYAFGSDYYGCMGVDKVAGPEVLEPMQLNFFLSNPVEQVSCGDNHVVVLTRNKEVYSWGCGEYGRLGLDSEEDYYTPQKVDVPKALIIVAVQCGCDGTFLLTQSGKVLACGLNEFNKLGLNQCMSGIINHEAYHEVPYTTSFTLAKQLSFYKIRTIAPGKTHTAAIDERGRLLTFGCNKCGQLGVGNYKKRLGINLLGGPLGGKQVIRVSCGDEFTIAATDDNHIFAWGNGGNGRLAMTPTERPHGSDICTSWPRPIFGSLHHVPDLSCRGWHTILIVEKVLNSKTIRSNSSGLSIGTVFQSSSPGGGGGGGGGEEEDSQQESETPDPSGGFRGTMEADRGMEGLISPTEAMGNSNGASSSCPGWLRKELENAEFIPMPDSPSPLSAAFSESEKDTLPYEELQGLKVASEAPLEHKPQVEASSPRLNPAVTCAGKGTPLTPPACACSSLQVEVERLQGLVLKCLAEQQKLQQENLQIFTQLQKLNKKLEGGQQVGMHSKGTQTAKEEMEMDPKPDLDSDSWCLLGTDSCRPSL
The note with it: at 1 µM.

Assay [2] deals with Serine/threonine-protein kinase PLK1 (Homo sapiens) (UniProt P53350). Conditions: at 0.1 µM.
Serine/threonine-protein kinase PLK1 (Homo sapiens), sequence (P53350 whole entry): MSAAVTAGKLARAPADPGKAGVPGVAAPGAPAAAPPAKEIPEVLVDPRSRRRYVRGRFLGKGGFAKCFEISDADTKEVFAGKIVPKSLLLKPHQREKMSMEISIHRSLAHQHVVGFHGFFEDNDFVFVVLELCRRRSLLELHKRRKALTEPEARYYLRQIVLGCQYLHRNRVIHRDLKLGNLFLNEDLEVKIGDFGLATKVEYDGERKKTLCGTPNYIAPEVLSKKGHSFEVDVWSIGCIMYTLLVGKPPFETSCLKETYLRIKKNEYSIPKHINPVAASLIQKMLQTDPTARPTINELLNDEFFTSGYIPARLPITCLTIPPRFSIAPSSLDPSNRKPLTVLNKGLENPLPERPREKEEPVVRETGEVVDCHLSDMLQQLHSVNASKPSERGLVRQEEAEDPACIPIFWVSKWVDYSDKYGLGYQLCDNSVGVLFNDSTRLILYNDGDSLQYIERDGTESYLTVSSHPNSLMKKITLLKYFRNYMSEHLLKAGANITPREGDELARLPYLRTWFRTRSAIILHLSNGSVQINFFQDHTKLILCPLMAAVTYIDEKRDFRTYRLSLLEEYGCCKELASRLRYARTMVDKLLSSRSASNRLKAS
For assay [3] the target is unchanged. The note with it: at 1 µM.
The target of assay [4] is T2, Dual specificity protein kinase TTK (Homo sapiens) (UniProt P33981).
T2 sequence (whole entry): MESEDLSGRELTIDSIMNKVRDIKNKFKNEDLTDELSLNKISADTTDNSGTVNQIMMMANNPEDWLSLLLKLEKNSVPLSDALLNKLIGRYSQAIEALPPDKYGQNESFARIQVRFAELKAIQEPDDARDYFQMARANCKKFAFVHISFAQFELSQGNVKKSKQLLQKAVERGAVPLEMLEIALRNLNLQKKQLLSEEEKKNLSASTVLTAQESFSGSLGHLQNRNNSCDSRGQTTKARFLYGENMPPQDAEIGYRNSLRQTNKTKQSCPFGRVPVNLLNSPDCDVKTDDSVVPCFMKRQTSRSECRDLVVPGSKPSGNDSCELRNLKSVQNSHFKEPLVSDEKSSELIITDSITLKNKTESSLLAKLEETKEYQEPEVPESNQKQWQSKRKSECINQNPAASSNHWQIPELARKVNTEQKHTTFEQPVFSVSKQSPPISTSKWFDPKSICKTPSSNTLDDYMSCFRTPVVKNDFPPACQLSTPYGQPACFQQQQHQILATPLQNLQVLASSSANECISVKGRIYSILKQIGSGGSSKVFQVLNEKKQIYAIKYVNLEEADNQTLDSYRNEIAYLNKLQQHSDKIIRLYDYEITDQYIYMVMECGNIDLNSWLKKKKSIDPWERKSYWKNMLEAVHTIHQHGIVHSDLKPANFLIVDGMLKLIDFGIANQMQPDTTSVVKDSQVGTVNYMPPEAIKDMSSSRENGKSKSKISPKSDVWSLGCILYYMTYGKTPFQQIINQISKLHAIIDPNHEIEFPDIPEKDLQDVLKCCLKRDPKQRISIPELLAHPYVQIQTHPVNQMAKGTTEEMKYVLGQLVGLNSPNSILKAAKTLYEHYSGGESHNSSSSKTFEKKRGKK
The note with it: at 0.1 µM.

In assay [5] the test system is T3, Receptor-type tyrosine-protein kinase FLT3 (Homo sapiens), P36888 [D835Y].
T3 sequence (whole entry): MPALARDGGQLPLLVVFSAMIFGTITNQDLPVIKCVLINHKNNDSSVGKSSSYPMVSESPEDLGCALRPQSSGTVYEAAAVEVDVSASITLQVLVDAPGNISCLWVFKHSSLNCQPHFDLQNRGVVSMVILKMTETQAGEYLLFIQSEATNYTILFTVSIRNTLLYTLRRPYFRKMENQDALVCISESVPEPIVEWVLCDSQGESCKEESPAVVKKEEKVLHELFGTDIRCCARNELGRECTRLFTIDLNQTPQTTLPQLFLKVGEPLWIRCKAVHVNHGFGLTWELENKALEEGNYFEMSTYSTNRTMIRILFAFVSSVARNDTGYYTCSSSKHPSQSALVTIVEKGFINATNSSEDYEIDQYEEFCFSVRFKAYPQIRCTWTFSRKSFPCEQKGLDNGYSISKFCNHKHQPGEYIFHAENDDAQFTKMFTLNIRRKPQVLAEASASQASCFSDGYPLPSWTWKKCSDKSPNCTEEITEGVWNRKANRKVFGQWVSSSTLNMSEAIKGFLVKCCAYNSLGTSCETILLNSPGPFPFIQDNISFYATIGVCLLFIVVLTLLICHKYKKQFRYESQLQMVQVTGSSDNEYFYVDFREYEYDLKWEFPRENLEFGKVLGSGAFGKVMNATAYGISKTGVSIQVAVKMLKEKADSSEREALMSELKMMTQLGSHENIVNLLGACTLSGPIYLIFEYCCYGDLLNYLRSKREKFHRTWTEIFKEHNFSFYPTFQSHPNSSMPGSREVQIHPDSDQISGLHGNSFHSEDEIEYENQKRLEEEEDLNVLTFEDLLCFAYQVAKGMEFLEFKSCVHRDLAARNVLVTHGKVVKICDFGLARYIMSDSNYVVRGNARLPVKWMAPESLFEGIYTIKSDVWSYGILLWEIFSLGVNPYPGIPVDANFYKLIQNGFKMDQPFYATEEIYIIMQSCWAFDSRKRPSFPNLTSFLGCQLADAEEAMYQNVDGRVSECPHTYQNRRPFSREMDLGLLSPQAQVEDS
Conditions: at 1 µM.

In assay [6] the target is Vascular endothelial growth factor receptor 3 (Homo sapiens) (UniProt P35916). Conditions: at 0.1 µM.
Vascular endothelial growth factor receptor 3 (Homo sapiens), sequence (P35916 whole entry): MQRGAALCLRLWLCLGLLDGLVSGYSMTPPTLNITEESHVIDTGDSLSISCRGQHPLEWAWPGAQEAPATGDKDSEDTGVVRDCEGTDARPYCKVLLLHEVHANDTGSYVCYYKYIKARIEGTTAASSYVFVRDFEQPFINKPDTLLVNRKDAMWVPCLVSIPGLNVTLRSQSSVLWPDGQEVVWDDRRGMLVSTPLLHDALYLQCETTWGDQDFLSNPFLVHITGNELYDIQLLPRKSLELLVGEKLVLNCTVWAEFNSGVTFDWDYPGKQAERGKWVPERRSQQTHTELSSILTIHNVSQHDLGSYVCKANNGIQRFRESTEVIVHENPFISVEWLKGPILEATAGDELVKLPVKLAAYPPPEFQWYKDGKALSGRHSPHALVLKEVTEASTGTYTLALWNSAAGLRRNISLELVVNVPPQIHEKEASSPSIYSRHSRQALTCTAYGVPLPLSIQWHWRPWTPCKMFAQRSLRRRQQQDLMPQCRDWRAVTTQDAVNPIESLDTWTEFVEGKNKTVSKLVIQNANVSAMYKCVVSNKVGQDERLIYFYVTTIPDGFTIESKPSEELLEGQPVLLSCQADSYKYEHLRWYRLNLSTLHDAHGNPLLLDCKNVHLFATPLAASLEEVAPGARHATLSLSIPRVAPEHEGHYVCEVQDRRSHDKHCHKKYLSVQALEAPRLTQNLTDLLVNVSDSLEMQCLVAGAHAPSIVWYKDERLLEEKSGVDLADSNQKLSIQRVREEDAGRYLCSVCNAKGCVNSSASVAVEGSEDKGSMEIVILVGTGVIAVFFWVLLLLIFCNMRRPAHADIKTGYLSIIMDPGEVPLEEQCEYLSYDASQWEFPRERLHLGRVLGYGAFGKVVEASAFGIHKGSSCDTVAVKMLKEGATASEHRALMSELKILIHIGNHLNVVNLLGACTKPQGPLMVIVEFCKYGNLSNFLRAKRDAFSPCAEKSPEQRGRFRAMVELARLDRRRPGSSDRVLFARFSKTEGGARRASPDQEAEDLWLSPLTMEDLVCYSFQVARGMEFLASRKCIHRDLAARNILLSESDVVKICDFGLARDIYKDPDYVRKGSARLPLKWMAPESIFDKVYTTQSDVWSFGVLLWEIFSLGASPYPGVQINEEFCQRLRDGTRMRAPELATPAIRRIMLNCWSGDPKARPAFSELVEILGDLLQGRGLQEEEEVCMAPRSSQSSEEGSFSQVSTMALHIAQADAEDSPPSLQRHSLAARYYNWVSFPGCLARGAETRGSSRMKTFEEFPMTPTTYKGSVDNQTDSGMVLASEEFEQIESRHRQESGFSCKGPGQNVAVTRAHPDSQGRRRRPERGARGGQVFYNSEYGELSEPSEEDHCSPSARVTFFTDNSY
The target is the same in assay [7]. The note with it: at 1 µM.
Assay [8] deals with Macrophage colony-stimulating factor 1 receptor (Homo sapiens) (UniProt P07333). The note with it: at 0.1 µM.
Macrophage colony-stimulating factor 1 receptor (Homo sapiens), sequence (P07333 whole entry): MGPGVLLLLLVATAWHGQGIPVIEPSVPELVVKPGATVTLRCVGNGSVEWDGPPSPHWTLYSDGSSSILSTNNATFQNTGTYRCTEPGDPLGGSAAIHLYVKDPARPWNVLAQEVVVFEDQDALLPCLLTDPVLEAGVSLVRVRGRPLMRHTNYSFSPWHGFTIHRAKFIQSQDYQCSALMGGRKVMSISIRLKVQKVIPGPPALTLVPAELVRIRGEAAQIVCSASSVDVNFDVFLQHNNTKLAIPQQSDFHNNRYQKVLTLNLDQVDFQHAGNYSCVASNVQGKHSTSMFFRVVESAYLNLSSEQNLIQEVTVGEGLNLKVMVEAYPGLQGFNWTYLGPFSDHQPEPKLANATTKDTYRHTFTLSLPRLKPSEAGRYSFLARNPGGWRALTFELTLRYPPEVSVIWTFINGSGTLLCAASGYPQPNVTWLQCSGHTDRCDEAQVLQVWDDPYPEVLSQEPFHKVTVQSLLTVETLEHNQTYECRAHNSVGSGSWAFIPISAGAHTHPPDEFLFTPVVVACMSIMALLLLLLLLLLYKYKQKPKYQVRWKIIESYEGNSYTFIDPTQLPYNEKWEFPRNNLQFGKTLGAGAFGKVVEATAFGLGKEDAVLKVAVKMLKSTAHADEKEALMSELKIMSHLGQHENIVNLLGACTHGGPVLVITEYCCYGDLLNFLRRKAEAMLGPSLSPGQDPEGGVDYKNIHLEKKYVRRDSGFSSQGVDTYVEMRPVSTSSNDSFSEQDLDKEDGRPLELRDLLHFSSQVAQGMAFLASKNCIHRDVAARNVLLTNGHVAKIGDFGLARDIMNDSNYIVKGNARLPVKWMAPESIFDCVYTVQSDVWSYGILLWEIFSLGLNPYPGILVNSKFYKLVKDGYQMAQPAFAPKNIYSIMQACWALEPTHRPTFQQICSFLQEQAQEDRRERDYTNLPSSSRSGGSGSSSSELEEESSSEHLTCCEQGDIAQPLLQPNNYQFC
For assay [9] the target is unchanged. The note with it: at 1 µM.
For assay [10], the target named is Tyrosine-protein kinase Fyn (Homo sapiens) (UniProt P06241). The note with it: at 0.1 µM.
Tyrosine-protein kinase Fyn (Homo sapiens), sequence (P06241 2-537 limits assumed): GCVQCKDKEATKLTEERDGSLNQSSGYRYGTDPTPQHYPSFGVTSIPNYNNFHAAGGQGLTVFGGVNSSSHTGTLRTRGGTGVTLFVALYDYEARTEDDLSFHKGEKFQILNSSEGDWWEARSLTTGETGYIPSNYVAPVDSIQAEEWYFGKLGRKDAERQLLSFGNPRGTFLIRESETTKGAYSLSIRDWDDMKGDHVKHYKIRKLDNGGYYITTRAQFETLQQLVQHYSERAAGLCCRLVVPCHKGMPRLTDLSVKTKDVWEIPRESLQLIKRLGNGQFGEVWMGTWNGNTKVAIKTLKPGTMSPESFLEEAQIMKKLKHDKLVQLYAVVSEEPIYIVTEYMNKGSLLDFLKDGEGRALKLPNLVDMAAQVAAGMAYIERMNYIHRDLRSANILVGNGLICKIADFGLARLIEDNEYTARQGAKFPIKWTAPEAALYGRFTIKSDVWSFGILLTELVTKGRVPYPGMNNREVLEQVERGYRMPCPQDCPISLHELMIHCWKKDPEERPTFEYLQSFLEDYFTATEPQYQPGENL

In the case of `CC1=C(C(=O)Nc2ccc3[nH]ncc3c2)C(c2ccc(F)cc2)NC(=O)N1` (stereo not given), the inhibition in [1] is 3.09%; in assay [2], 2.01%; in assay [3], 1.91%; in [4], 3.79%; in assay [5] it was -1.48%; in [6] it was 18.2%. Moreover, the inhibition in assay [7] turned out to be 15.4%; in assay [8], 1.12%; in assay [9] it was 0.9%; in assay [10], 1.72%.

As for `O=C1Nc2ccc(C(=O)c3ccco3)cc2C1=Cc1cc(Cl)c(O)c(Cl)c1`, the inhibition in [1] was 5.76%; in assay [2], 9.81%; in assay [3] it was 43.2%; in assay [4], 10.9%; in [5] it was 29.9%; in assay [6], 6.18%. The inhibition was found to be 12.3% in assay [7], 26.3% in assay [8], 74% in [9] and 3.62% in assay [10].

`COc1cc2c(cc1Nc1nc(N3CCc4ccccc43)c3cc[nH]c3n1)N(C(=O)CN(C)C)CC2`: the inhibition was found to be 0.78% in [1]; 5.82% in [2]; 25.4% in assay [3]; 7.66% in assay [4]; 2.32% in assay [5]; 12.9% in [6]. Also, the inhibition is 13.7% in assay [7], 1.41% in assay [8], 2.14% in [9] and -1.37% in [10].

Regarding `COc1ccc2cc(-c3c(-c4ccncc4)nc(-c4ccc([S+](C)[O-])cc4)n3C)ccc2c1` (stereo not given), the inhibition came out at 0.29% in assay [1]; 1.98% in [2]; 4.45% in assay [3]; 4.12% in assay [4]; 5.59% in assay [5]; 1.55% in assay [6]. The inhibition in assay [7] is 0.4%; in [8] it was -0.21%; in assay [9] it was -0.69%; in assay [10] it was 3.05%.

On to `NS(=O)(=O)c1cccc(-c2ccc3c(NC(=O)C4CC4)n[nH]c3c2)c1`, for which the inhibition is 2.04% in [1]; 0.99% in [2]; -1.05% in [3]; -4.5% in assay [4]; -1.12% in assay [5]; 2.99% in assay [6]. Moreover, the inhibition in assay [7] is 5.11%; in assay [8] it was -0.02%; in assay [9], 2.28%; in [10] it was 1.2%.

Consider `COc1ccccc1Nc1ncc(-c2ccccc2)o1`, for which the inhibition in assay [1] is 5.41%; in assay [2] it was 4.91%; in [3], 4.18%; in [4], 10.2%; in assay [5], 25.5%; in [6] it was 3.38%. The inhibition worked out at 9.85% in assay [7], 12% in assay [8], 53.5% in [9] and 4.02% in assay [10].

On to `CS(=O)(=O)CCNCc1ccc(-c2ccc3ncnc(Nc4ccc(OCc5ccccc5)c(Cl)c4)c3c2)o1`, for which the inhibition in assay [1] is 4.02%; in [2], 2.44%; in assay [3], 2.99%; in [4], 4.06%; in [5] it was -0.19%; in assay [6] it was 3.02%. The inhibition in [7] was 2.54%; in assay [8], -2.83%; in assay [9], 10%; in assay [10], 2.44%.

For `CCn1c(-c2nonc2N)nc2c(C#CC(C)(C)O)nc(CN3CCCC3)cc21`, the inhibition was 3.04% in [1]; -0.39% in assay [2]; -1.2% in assay [3]; 1.71% in assay [4]; 0.63% in [5]; 0.61% in assay [6]. Besides, the inhibition in assay [7] is 5.17%; in assay [8], -0.03%; in assay [9] it was 2.57%; in assay [10], 2.94%.

As usually defined, the inhibition is the drop in the measured response relative to a control, in per cent.
